Measured values taken from PubChem BioAssay AID652105 (National Center for Advancing Translational Sciences (NCATS), 2013).
Out of some 330,000 compounds screened, about 4,100 (1.2%) were called active. About 2% were inconclusive and are not listed. Rule for the calls: active = max response of -50% or lower; inconclusive = between -30% and -50%; inactive = -30% or higher. This excerpt belongs to a sample that is enriched for actives.

The compounds below were run against Phosphatidylinositol 5-phosphate 4-kinase type-2 alpha (Homo sapiens) (UniProt P48426) (assay: qHTS for Inhibitors of phosphatidylinositol 5-phosphate 4-kinase (PI5P4K)). Settings: PI5P4Kalpha enzyme, ADP-Glo luminescence, 60 min; active compounds read low.
Outline: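 Human PI5P4Kalpha with substrate in 0.038 M HEPES pH 7.4, 0.28 mM EGTA, 0.1% CHAPS, 5% DMSO; reaction started with 5 microM ATP (final), 60 min at room temperature. ADP formed read by ADP-Glo luminescence.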
% is set by controls: 0 for no effect and ±100 for the full control effect.
Note: value at the top dose of about 77 µM.

Sequence of Phosphatidylinositol 5-phosphate 4-kinase type-2 alpha (Homo sapiens) (P48426 whole entry, looked up): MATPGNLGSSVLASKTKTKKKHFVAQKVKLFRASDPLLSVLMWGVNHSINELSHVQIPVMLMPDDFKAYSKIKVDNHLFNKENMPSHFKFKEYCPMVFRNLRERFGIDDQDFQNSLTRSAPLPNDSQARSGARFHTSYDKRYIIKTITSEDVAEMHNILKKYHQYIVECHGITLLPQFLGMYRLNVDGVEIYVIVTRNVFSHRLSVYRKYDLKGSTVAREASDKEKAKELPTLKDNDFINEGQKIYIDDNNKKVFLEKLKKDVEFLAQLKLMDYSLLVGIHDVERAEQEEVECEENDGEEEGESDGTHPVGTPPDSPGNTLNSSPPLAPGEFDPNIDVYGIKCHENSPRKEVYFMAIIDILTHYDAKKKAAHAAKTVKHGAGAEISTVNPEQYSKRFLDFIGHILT

Q: For COc1ccc2[nH]c(=S)cc(C)c2c1, which max response is on record?
A: -9.52% (inactive)

Q: Which max response does the source give for COC(=O)c1c(C)c(C)nc(N)c1C#N here?
A: 1.33% (inactive)

Q: How did the max response turn out when CC(=O)c1nn(-c2ccccc2)c(=Nc2ccccc2)cc1C was run?
A: -0.302% (inactive)

Q: For CCCCOCCCNC(=O)C[C@@H]1C[C@@]2(C(=O)OC)CCCCC=C2N(CCC2=CCCCC2)C1=O, which max response is on record?
A: 17.9% (inactive)

Q: Which max response does the source give for COc1cc(CN2CC(C)CC(C)C2)cc([N+](=O)[O-])c1O (stereo not drawn) here?
A: 0.224% (inactive)

Q: For COc1ccc(C2=NN(c3nc4ccccc4s3)C(=O)C2)cc1, which max response is on record?
A: -57.5% (active)

Q: For COc1cccc(CN(C)C(=O)CC[C@H]2O[C@@H](n3cnc4c(NC(=O)c5ccccc5)ncnc43)[C@H](O)[C@@H]2O)c1, which max response is on record?
A: -6.93% (inactive)

Q: For Fc1ccc(COc2ccc(-c3nnco3)cc2)cc1, which max response is on record?
A: -2.69% (inactive)

Q: With Nc1ccccc1SC(C[N+](=O)[O-])c1ccccc1 (stereo not drawn) as the compound, how does the max response read?
A: -75.7% (active)

Q: O=C(COC(=O)Cc1ccc(Cl)cc1Cl)NCc1ccco1 was tested. Which max response did it give?
A: 0.392% (inactive)

Q: For CC(=O)N(C1=C(Cl)C(=O)c2ccccc2C1=O)c1ccc(C(=O)O)cc1, which max response is on record?
A: -81.9% (active)

Q: For CC(=O)N1Cc2cc(C(=O)NCc3cccc(F)c3)nc(-c3cccc(C4=CCCC4)c3)c2[C@H]1CCO, which max response is on record?
A: -1.08% (inactive)

Q: How did the max response turn out when C=CCC1=C/C(=C\c2c(N)n3nc(CC(=O)N4CCOCC4)sc3nc2=O)C=C(OC)C1=O was run?
A: -61.1% (active)

Q: Which max response does the source give for Cc1ccc2nc(-c3ccco3)c(Cc3cccc(Cl)c3)n2c1 here?
A: -20% (inactive)

Q: For CNc1cnc(-c2cc(OC)c(OC)c(OC)c2)cn1, which max response is on record?
A: 1.71% (inactive)

Q: COc1ccc(C2CC(c3ccc([N+](=O)[O-])cc3)=NN2C(C)=O)cc1 (stereo not drawn) was tested. Which max response did it give?
A: 0.372% (inactive)

Q: With O=C(COC(=O)c1ccccc1O)NCc1ccco1 as the compound, how does the max response read?
A: -51.6% (active)

Q: For Cc1ccc([C@H]2C[C@H](O)[C@@H](n3cc(COC(=O)c4ccccc4)nn3)CN2CC2CCCCC2)cc1, which max response is on record?
A: 19.2% (inactive)

Q: How did the max response turn out when Cc1cc(O)ccc1-c1cc(C(=O)NCc2cc(C(F)(F)F)cc(C(F)(F)F)c2)[nH]n1 was run?
A: -3.12% (inactive)

Q: Which max response does the source give for O=C(c1ccc(Cl)s1)N(Cc1nnc(-c2ccccc2Cl)o1)C1CC1 here?
A: 3.41% (inactive)

Q: Which max response does the source give for Cc1ccc(S(=O)(=O)N2[C@@H](Cc3ccccc3)CO[C@H]2CC(=O)OCc2ccccc2)cc1 here?
A: 4.77% (inactive)

Q: CC(CNC(=O)Cn1cnc2c(OCc3ccccc3)ncnc21)c1ccccc1 (stereo not drawn) was tested. Which max response did it give?
A: 2.34% (inactive)

Q: Cc1ccc(Cc2c(-c3ccc(Cl)cc3)nc3c4ccccc4ccn23)cc1 was tested. Which max response did it give?
A: 19.7% (inactive)

Q: How did the max response turn out when CC1(C(=O)NS(=O)(=O)c2cccs2)CCN1C(=O)Cc1ccc(-c2ccccc2)cc1 (stereo not drawn) was run?
A: -0.507% (inactive)

Q: Which max response does the source give for CCC(C(=O)Nc1c(C)cccc1C)n1c(-c2cc(C)cs2)nc2ccccc21 (stereo not drawn) here?
A: 0.0253% (inactive)

Q: With Cc1cc(=O)n2[nH]c(-c3cccc(Cl)c3)cc2n1 as the compound, how does the max response read?
A: -3.84% (inactive)

Q: For COC(=O)c1sc2[nH]c(=S)n(N)c(=O)c2c1C, which max response is on record?
A: -60.5% (active)

Q: Cc1nn(C)cc1/C=C1\CCC/C(=C\c2cn(C)nc2C)C1=O was tested. Which max response did it give?
A: -2.16% (inactive)

Q: With O=C(Cc1ccc([N+](=O)[O-])cc1)N/N=C/c1ccco1 as the compound, how does the max response read?
A: -5.81% (inactive)

Q: For O=C1C=C(NS(=O)(=O)c2ccccc2)C(=O)c2ccccc21, which max response is on record?
A: 1.96% (inactive)

Q: How did the max response turn out when CC(=O)Nc1cccc(-c2cc(NC(C)=O)c3ncc(-c4ccccc4)n3c2)c1 was run?
A: -5.78% (inactive)

Q: For O=C(NCc1cccs1)c1ccc(Br)o1, which max response is on record?
A: 4.81% (inactive)

Q: With CNc1cc(-c2c(OC)cccc2OC)ncn1 as the compound, how does the max response read?
A: 3.83% (inactive)

Q: How did the max response turn out when O=C(c1ccccc1)c1ccc(C(=O)N2CCN(c3ccccc3)CC2)cc1 was run?
A: 6.71% (inactive)

Q: For N#C/C(=C(/O)COC(=O)COc1ccc(Cl)cc1)c1nc2ccccc2[nH]1, which max response is on record?
A: -17% (inactive)

Q: With C#CCOCCOCCOCCNc1nc(N2CCN(C(=O)CCCCCCCCCCNC(=O)[C@H]([C@@H](C)CC)n3cc(CCCCN=C(N)N)nn3)CC2)nc(N2CCN(C(=O)CCCCCCCCCCNC(=O)[C@H](CO)n3cc(CCCSC)nn3)CC2)n1 as the compound, how does the max response read?
A: -95.3% (active)

Q: Which max response does the source give for COCCCN1C(=O)c2ccc(C(=O)Nc3ccc(OC)cc3OC)cc2C1=O here?
A: 2.76% (inactive)

Q: COC(=O)[C@]12CCCCC=C1N(Cc1ccc3c(c1)OCO3)C(=O)[C@H](CC(=O)NCc1cccs1)C2 was tested. Which max response did it give?
A: 1.05% (inactive)

Q: For Cc1ccc(/C=C/C(=O)Nc2ccc([N+](=O)[O-])c(NC(=O)/C=C/c3ccc(C)o3)c2)o1, which max response is on record?
A: -71.8% (active)

Q: How did the max response turn out when C/C(=N\NC(=O)c1ccc2ccccc2c1)c1cccnc1 was run?
A: -3.12% (inactive)

Q: For CC1Cc2[nH][nH]c(=O)c2C(C2CC2)O1 (stereo not drawn), which max response is on record?
A: 6.96% (inactive)

Q: For CC(=O)c1cccc(-c2cnc3c(NC=O)cc(-c4ccccc4Oc4ccccc4)cn23)c1, which max response is on record?
A: -13% (inactive)

Q: With COc1ccc(CN2C[C@H]3CON(C)[C@H]3C[C@H]2c2ccc(-c3cccc(F)c3)cc2)cc1 as the compound, how does the max response read?
A: 18.3% (inactive)

Q: How did the max response turn out when CCOC(=O)[C@]12CCC=C1N(Cc1cccc3ccccc13)C(=O)[C@H](CC(=O)NCc1cccc(C(F)(F)F)c1)C2 was run?
A: 11% (inactive)

Q: For CC1(C)OC(=O)C2=C(C[C@@H](C3CCCCC3)O[C@@H]2c2ccc(Cl)cc2)O1, which max response is on record?
A: 10.9% (inactive)

Q: How did the max response turn out when CC(C)c1cccc(-c2csc(C(O)c3ccccc3)n2)c1 (stereo not drawn) was run?
A: 28.3% (inactive)

Q: Which max response does the source give for COc1ccc(N(C(=O)c2cccnc2)S(=O)(=O)c2ccc3c(c2)n(C)c(=O)n3C)cc1 here?
A: -3.4% (inactive)

Q: For Nc1ccccc1SCc1cc([N+](=O)[O-])cc2c1OCOC2, which max response is on record?
A: 0.872% (inactive)

Q: With Cc1ccc(CSc2nc(-c3ccccc3)c(C#N)c(=O)[nH]2)cc1 as the compound, how does the max response read?
A: -3.14% (inactive)

Q: For CCCc1[nH]nc2c1C(C1CC=CCC1)C(C#N)=C(N)O2 (stereo not drawn), which max response is on record?
A: -60.2% (active)

Q: How did the max response turn out when O=C1C(Cl)=C(Oc2ccccc2)C(=O)c2ccccc21 was run?
A: -95.6% (active)

Q: Which max response does the source give for CCOc1ccc(CCNC(=O)COC(=O)c2ccc(C)c(S(=O)(=O)N3CCOCC3)c2)cc1OCC here?
A: -2.07% (inactive)

Q: Which max response does the source give for O=c1[nH]c(N2CCOCC2)nc2ccccc12 here?
A: -4.73% (inactive)
